Inconclusive results are not listed. Unmarked numbers belong to inactive results. Calls of active or inactive are those of the source. The call rests on the fitted dose curve.
Potency means the concentration at half of the fitted maximal effect.

The test can be described thus: A qHTS for Small Molecule Inhibitors of Shiga Toxin (Confirmatory). Further: nearly all actives have a fitted effect of over 75% in size. On activity, positive = inhibition of toxin: 0% is about no effect. Particulars: Cell-based Shiga toxin protection reporter assay; series mostly up to 38.3 µM; activity, positive = inhibition of toxin: at the top concentration. On the technique in general: qHTS replaces the single test concentration by a dilution series.
For `CSc1nc(SCCO)c2sc3nc(-c4ccco4)c4c(c3c2n1)CC(C)(C)OC4`, the “activity, positive = inhibition of toxin” value was 24.5%.

On to `Cc1cc(C)c2c(n1)SCC(=O)N2CC(=O)Nc1ccc(C)c(C)c1`, for which the Potency was 0.449 µM (active).

In the case of `NS(=O)(=O)c1ccc(CCNC(=O)c2ccc(NC3=NC4CS(=O)(=O)CC4S3)cc2)cc1` (stereo not drawn), the “activity, positive = inhibition of toxin” value is 25.9%.

With `CCCCOC(=O)c1ccc(N=Nc2c(C)c(C#N)c(O)[nH]c2=O)cc1`, the Potency was 15.9 µM (active).

Regarding `Cc1cccc(C(=O)Nc2nnc(SCC(=O)NC3CC3)s2)c1`, the Potency was 4.49 µM (active).

`COc1ccccc1C(=O)NNC(=O)c1ccc2ccccc2c1`: the Potency is 0.0006 µM (active).

Regarding `Cc1ccc2c(c1)N(CC(=O)N1CCCC1)C(=O)CO2`, the “activity, positive = inhibition of toxin” value is -17.2%.

As for `O=C(/C=C/C#Cc1cccc(NS(=O)(=O)c2ccccc2)c1)NO`, the Potency is 11.3 µM (active).

Consider `COc1ccccc1NC(=O)Nc1cc(F)ccc1F`, for which the Potency was 20 µM (active).

For `O=C(Nc1ccc2oc(-c3ccccc3)nc2c1)c1ccc2c(c1)OCCO2`, the Potency is 14.2 µM (active).

Consider `CS(=O)(=O)N(CC(=O)Nc1ccccc1Sc1ccccc1)C1CCCCC1`, for which the “activity, positive = inhibition of toxin” value is -12.4%.

On to `O=C(NCC(=O)N1CCCC(C(F)(F)F)C1)c1ccc(Oc2ccccc2)cc1` (stereo not drawn), for which the “activity, positive = inhibition of toxin” value is 11.5%.

For `CCCc1nc2ccccc2c(=O)n1NC(=O)c1c(O)c2ccccc2[nH]c1=O`, the Potency is 14.2 µM (active).

As for `Cc1cccc(C(=O)Nc2scc(CC(C)C)c2C(=O)O)c1`, the “activity, positive = inhibition of toxin” value was -17.8%.

In the case of `O=C1NC(=Nc2ccc(O)cc2)S/C1=C\C=C\c1ccco1`, the Potency was 0.634 µM (active).

For `Cc1ccc(NC(=O)C(C)N=C2NS(=O)(=O)c3ccccc32)cc1` (stereo not drawn), the Potency is 0.0005 µM (active).

In the case of `CCCC(=O)Nc1cnc(NC(=O)c2cccc(F)c2)cc1C`, the Potency is 0.711 µM (active).

Consider `CC(=O)c1ccc2noc(-c3ccc(F)cc3)c2c1`, for which the Potency is 11.3 µM (active).

`CCCCC1(C)Nc2ccccc2-c2nc3ccccc3n21` (stereo not drawn): the Potency is 12.6 µM (active).

For the compound `Cc1nc(N2CCN(C(=O)c3ccco3)CC2)nc2c1C(=O)CCC2`, the Potency was 6.34 µM (active).

As for `Cc1nn(-c2ccc(C(=O)O)cc2)c2c1C(=O)CC(C)(C)C2`, the “activity, positive = inhibition of toxin” value is -21.4%.

For the compound `Cc1c(C(=O)Nc2nc3ccccc3[nH]2)oc2ccc(Br)cc12`, the Potency was 11.3 µM (active).

Turning to `Cc1cc(C)n(-c2nc(SCCN(C)C)c3c4c(sc3n2)COC(C)(C)C4)n1`, the “activity, positive = inhibition of toxin” value is -33.6%.

In the case of `Cc1cc(NC(=O)/C=C/c2ccc(Br)cc2)no1`, the Potency was 8.95 µM (active).

In the case of `Cc1nc(SCC(=O)Nc2cc(C)on2)c2c3c(sc2n1)CCCC3`, the “activity, positive = inhibition of toxin” value was 40.1%.

In the case of `O=C(Nc1ccc(/C=C/c2nc3ccccc3o2)cc1)c1ccc(F)cc1`, the Potency was 3.18 µM (active).

Regarding `Cc1nnc(NC(=O)C2COc3ccccc3O2)s1` (stereo not drawn), the Potency is 14.2 µM (active).

As for `CCCn1nnc(NC(=O)COc2ccc(C3CCCCC3)cc2)n1`, the Potency was 0.0252 µM (active).

For `CC1CC(C)CN(C(=O)C(NS(=O)(=O)c2ccc(Br)s2)c2ccccc2)C1` (stereo not drawn), the Potency is 2.25 µM (active).

With `CCN1CCN(Cc2c(O)ccc3c(=O)c(-c4ccc(OC)c(OC)c4)c(C(F)(F)F)oc23)CC1`, the “activity, positive = inhibition of toxin” value was 91.1%.

On to `O=C(Sc1cccc2cccnc12)c1ccccc1Br`, for which the Potency is 8.95 µM (active).

With `O=C(NNC(=O)c1nc(Cl)ccc1Cl)c1ccc(F)cc1`, the “activity, positive = inhibition of toxin” value was 23.4%.

In the case of `Cc1sc(NC(=O)CCCC(=O)O)c(C(N)=O)c1-c1ccccc1`, the Potency was 11.3 µM (active).

Turning to `OC1C[N+]2(CCCCC2)C1`, the “activity, positive = inhibition of toxin” value was -28.4%.

As for `Cc1cc(N/C=C\c2nnnn2-c2ccccc2)no1`, the Potency was 22.5 µM (active).

For `CCOC(=O)Cc1csc(NC(=O)CSc2ncnc3c2cnn3-c2ccc(OC)cc2)n1`, the Potency is 5.04 µM (active).

As for `COc1ccccc1N(CCC#N)C(=O)CSc1nc(-c2ccccc2)cn1N`, the “activity, positive = inhibition of toxin” value is 28.7%.

As to `CC(=O)c1ccc(-c2cccc([C@H]3[C@@H]4C=CC[C@@H](C)[C@@H]4C(=O)N3Cc3ccccc3)c2)cc1`, the “activity, positive = inhibition of toxin” value was -17%.

The values are drawn from PubChem BioAssay AID2320 (National Center for Advancing Translational Sciences (NCATS), 2010).
